Screening results (PubChem)
CCHF vOTU inh-1: CCHFV vOTU protease inhibitors, primary screen, biochemical, Pep-AMC substrate, fluorescence. inhibition, % at 11.5 µM. AID 651958, 2012. 0.55% of 370,000 active; further: 0% = vehicle wells with enzyme and 100% = no enzyme wells
MazEF act: activators of E. coli MazEF toxin-antitoxin RNase, primary screen, biochemical, fluorescence, uHTS | Endoribonuclease toxin MazF (Escherichia coli (strain K12)), P0AE70 | FAM/BHQ RNA-DNA oligo cleavage fluorescence, 5 h | activation, % at 20 µM | 0.32% of 350,000 active | AID 504720, 2011; in the data active means activation above about 50%
Target sequence (P0AE70 whole entry, looked up): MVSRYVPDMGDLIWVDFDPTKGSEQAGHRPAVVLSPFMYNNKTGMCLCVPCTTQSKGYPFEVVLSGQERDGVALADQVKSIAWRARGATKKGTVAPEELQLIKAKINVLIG
Sa RN4220 lethal: growth inhibition of S. aureus RN4220, primary screen, OD600 | 16 h | inhibition, % (test concentration not listed) | 0.33% of 330,000 active; in the data active means inhibition above about 85%;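 further: plate controls were untreated cells for no effect and reference antibiotic for full effect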
Mtb betalactam: beta-lactam sensitization of Mtb H37Rv, H37Rv; inhibition, % at 25 µM; M. tuberculosis H37Rv growth with meropenem, percent inhibition; AID 434955, 2010; 0.27% of 330,000 active; call rule not given here;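 further: growth measured after seven days incubation then overnight dye step; 0% = bacteria only wells and 100% = bacteria with antibiotic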
SARS 3CLpro inh: SARS-CoV 3CLpro protease inhibitors, primary screen, biochemical, quenched FRET. recombinant SARS-CoV 3CLpro, quenched FRET peptide cleavage. inhibition, % at 6 µM. 0.14% of 290,000 active. AID 1706, 2009; in the data active means inhibition above about 12%
ugtP null kill: growth inhibition of ugtP-null S. aureus, primary screen, RN4220 ugtP deletion, OD600; AID 1259309, 2017; growth inhibition, % (no concentration beside the values); 16 h; 0.54% of 330,000 active; in the data active means growth inhibition above about 68%;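 further: plate controls were untreated wells for no effect and antibiotic for full effect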
CCHF vOTU inh-2: CCHFV vOTU protease inhibitors, confirmation, biochemical, Pep-AMC substrate, fluorescence | Recombinant CCHFV vOTU | AID 686976, 2013 | 17% of 1,900 active | inhibition, % at 11.5 µM | shares compounds with CCHF vOTU inh-1
The depositor's hits bear a star; · = no result shown. In the library only some 1.3% were active in any assay of this set; here they are far more common. Unless noted, no stated cut-off is given here; in the data, active means inhibition above about 30%; inactive means the rest.

SMILES | CCHF vOTU inh-1 | MazEF act | Sa RN4220 lethal | Mtb betalactam | SARS 3CLpro inh | ugtP null kill | CCHF vOTU inh-2
O=C(NN=Cc1ccccn1)c1cc(-c2ccc(Br)s2)[nH]n1 | · | · | 1 | · | · | -13 | ·
CCNC1=C(Cl)C(=O)c2ccccc2C1=O | 53* | 3 | 71 | 75 | 1 | 80 | 48*
CC(C)c1ccc(-c2nnn(CCC#N)n2)cc1 | 1 | 6 | 3 | 1 | -1 | 0 | ·
COc1ccc(C(=O)NCCS(=O)(=O)N2CCCC2)cc1 | 46* | 1 | · | -2 | · | · | -23
CN(C(=S)Nc1cccnc1)c1ccc(O)cc1 | 49* | 2 | 2 | 1 | -2 | -4 | -15
CC(C)CC(=O)NC(=S)Nc1ccccc1N1CCCC1 | 31* | -16 | 9 | 23 | -1 | 79 | 12
COC(=O)c1nn(-c2ccccc2)c2nnc(Cc3ccc(C)cc3)c(=O)n12 | 32* | 0 | 1 | 2 | 5 | 14 | -16
CC(C)(C)c1ccc(S(=O)(=O)NC(=O)C2(C)CCN2C(=O)C2(c3ccc(Cl)cc3)CC2)cc1 (configuration not stated) | 31* | · | · | · | · | · | -4
CC(=O)NC1=C(NC2CCS(=O)(=O)C2)C(=O)c2ccccc2C1=O (configuration not stated) | 42* | 1 | 19 | 2 | 0 | 4 | 2
CC(C)N(C(=O)Nc1ccc2nsnc2c1)C(C)C | 98* | 8 | 2 | 1 | 4 | 7 | 67*
N#Cc1c(-c2ccccc2)nc(SCc2cccc(Cl)c2)[nH]c1=O | 32* | 1 | 33 | -9 | 7 | 27 | 8
CCOCCCn1c(N)c(C(=O)Nc2sc3c(c2C(=O)OC)CCCC3)c2nc3ccccc3nc21 | 31* | -7 | -3 | 6 | -3 | -1 | -5
COc1ccccc1NC(=O)c1ccc(Cl)c(S(=O)(=O)NCc2ccco2)c1 | 33* | 0 | 1 | -4 | · | 0 | -28
CCC(C)C(C(=O)N1CCNCC1)n1cc(C(N)Cc2ccc(O)cc2)nn1 (configuration not stated) | · | · | 4 | · | · | -4 | ·
NC(=O)N/N=C/c1ccc(-c2ccc([N+](=O)[O-])cc2)o1 | 16 | 5 | · | 73 | 2 | · | ·
CC(=NOC(=O)C1CC1)C1CC1c1ccc(F)cc1 (configuration not stated) | · | · | 3 | · | · | 5 | ·
O=C(Cn1cnc([N+](=O)[O-])n1)NN=Cc1ccccc1O | · | · | -4 | · | · | 1 | ·
CC(C)(C)OC(=O)N1CCCC(C(=O)Nc2cccc(C(=O)NCCc3ccccc3)c2)C1 (configuration not stated) | -3 | 6 | · | · | · | · | ·
CN(CC(=O)Nc1ccc(Cl)c(C(F)(F)F)c1)C(=O)CC1Sc2ccccc2NC1=O (configuration not stated) | 33* | 1 | -17 | 44 | 3 | 13 | -16
CCOc1ccccc1NC(=O)c1ccc(C(=O)Nc2ccccc2OCC)nc1 | -10 | 20 | 2 | 5 | 3 | 4 | ·
CN(C)C=Nc1c(C(=O)c2ccccc2)sc2nccc(N(C)C)c12 | 30* | 5 | 3 | -3 | -6 | 5 | -2
CC[n+]1c(/C=C/c2c[nH]c3ccccc23)ccc2cc(C)ccc21 | 34* | -101 | 96* | · | -29 | 97* | 4
CCCCCCCCN1C(=O)[C@@H](CC(=O)NCc2ccccc2)C[C@@]2(C(=O)OC)C1=C[C@H](C(C)C)O[C@@H]2C1CC1 | 39* | · | · | · | · | · | 12
OC(c1ccc(Cl)c(F)c1)c1ncc(-c2cccc(C(F)(F)F)c2)[nH]1 (configuration not stated) | 36* | · | · | · | · | · | -6
Cc1cccc(N=c2c([N+](=O)[O-])nn(-c3ccc(Cl)cc3)n2O)c1 | -5 | 3 | -4 | 50 | 4 | 4 | ·
SMILES | CCHF vOTU inh-1 | MazEF act | Sa RN4220 lethal | Mtb betalactam | SARS 3CLpro inh | ugtP null kill | CCHF vOTU inh-2
O=C1C(Cl)=C(NCc2ccco2)C(=O)c2ccccc21 | 107* | 6 | 80 | · | · | 69 | 81*
Cc1ccc(C)c(N2CCN(C(C(=O)NC3CCCC3)c3ccco3)CC2)c1 (configuration not stated) | 18 | · | · | · | · | · | ·
Cc1cc(C)nc(SCc2ccc(C(=O)O)o2)n1 | 10 | 11 | 2 | 0 | -3 | 6 | ·
O=C(CNC(=O)c1ccc(S(=O)(=O)N2CCCC2)cc1)NN=Cc1ccccc1Cl | · | · | 5 | · | · | -7 | ·
CCC[C@@H](CN1CCC[C@H]1CN1C(N)=NC[C@@H]1Cc1ccccc1)N1C[C@@H](Cc2ccccc2)N(CCc2ccc(Cl)c(Cl)c2)C1=N | 4 | -24 | · | 100 | · | · | ·
Cc1c(C(=O)NN=Cc2cccs2)nnn1-c1nonc1N | · | · | 2 | · | · | 8 | ·
Cc1cccc(Oc2cc(NC(=O)Cn3cnc([N+](=O)[O-])n3)cc([N+](=O)[O-])c2)c1 | 33* | -3 | 7 | 99 | 6 | 26 | -3
CCCCCCN1C[C@H](n2cc(COC(=O)c3ccccc3)nn2)[C@@H](O)C[C@@H]1c1ccc(C)cc1 | 37* | -15 | · | · | · | · | 8
CCOc1ccc(Nc2ccc(N)c(S(=O)(=O)O)c2)cc1 | 30* | 5 | 14 | · | · | -8 | 8
COc1cccc(C(C(=O)NC2CCCC2)N2CCN(c3cc(C)ccc3C)CC2)c1OC (configuration not stated) | 30* | · | · | · | · | · | -5
N#C/C(=C/C1=C(N2CCOCC2)C(=C/c2ccccc2)/CC1)C(=O)Nc1ccccc1F | 10 | -139 | 7 | · | · | -7 | ·
COc1ccc(/C=N/NC(=O)c2nn(-c3ccccc3)c(=O)c3c(N)scc23)cc1 | 50* | 17 | · | -5 | 1 | · | 91*
CC(=O)NC(=S)Nc1sc2c(c1C#N)CCCCC2 | -7 | -4 | 6 | · | 5 | 2 | ·
COc1ccc(C2C(=C(O)c3ccccc3)C(=O)C(=O)N2C)cc1 (configuration not stated) | · | · | 5 | · | · | 3 | ·
O=c1c2ccccc2nc(-c2ccco2)n1N=Cc1ccccc1O | · | · | -2 | · | · | -5 | ·
C=C(C)C(=O)N1CC2(CC(c3cccc(NC(=O)C(C)=CC)c3)=NO2)CC1C(N)=O (configuration not stated) | · | · | -3 | · | · | -2 | ·
